The results in this text go back to PubChem BioAssay.

Assay [1] concerns Plasmodium falciparum Sir2 (PF13_0152, Sir2A). In words: Plasmodium falciparum Sir2A binding compounds – biochemical, small-molecule microarray, 635 nm fluorescence, primary screen (AID 1098).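 Further: score merges spot fluorescence intensity with its signal-to-noise ratio.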 The note with it: fluorescence 635 nm, higher = more signal.
Assay [2] in a line: probe aDKK1 binding to arrayed compounds – biochemical, biotinylated probe, 635/667 nm fluorescence, primary screen (AID 1099).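 Further: score merges 667nm spot fluorescence with signal to noise across triplicate slides; reference of the scale not given here.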 The note with it: small-molecule microarray, higher = more signal.
Assay [3] can be described thus: probe aCHRDL2 binding to arrayed compounds – biochemical, biotinylated probe, 635/667 nm fluorescence, primary screen (AID 1100). The note with it: small-molecule microarray, higher = more signal.
The nature of assay [4]: change in splice reporter luminescence, either direction, cell-based, HEK293, spliceosome inhibition project, primary screen (AID 1101).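 Further: HEK293 cells carrying a splicing-competent luciferase reporter gene; test concentration not given here.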 The note with it: HEK293 splicing luciferase reporter, 24 h, higher = more signal, called active from +8 up or from −8 down.
Assay [5] has as its target Fibroblast growth factor 10 (Homo sapiens) (UniProt O15520). In words: compounds binding fibroblast growth factor 10 – biochemical, small-molecule microarray, 635 nm fluorescence, primary screen (AID 1102). The note with it: FGF10 binding, fluorescence 635 nm, higher = more signal.
In assay [6] the test system is glycogen synthase kinase-3 (GSK3A per assay name; protocol says GSK3B). In words: compounds binding glycogen synthase kinase-3 – biochemical, small-molecule microarray, 635 nm fluorescence, GSK3A, primary screen (AID 1103). Further: the record names both GSK3A and GSK3B. The note with it: fluorescence 635 nm, higher = more signal.
Assay [7] concerns the target Epidermal growth factor receptor (Homo sapiens) (UniProt P00533). Briefly: compounds binding epidermal growth factor receptor – biochemical, small-molecule microarray, 635 nm fluorescence, primary screen (AID 1104).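 Further: score merges 667 nm emission intensity with spot signal to noise over triplicate slides.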 The note with it: EGFR binding, higher = more signal.
Assay [8] has as its target Follistatin-related protein 3 (Homo sapiens) (UniProt O95633). Briefly: compounds binding follistatin-related protein 3 – biochemical, small-molecule microarray, 635 nm fluorescence, primary screen (AID 1105).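 Further: score merges emission near 667 nm and signal to noise per printed spot across three slides.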 The note with it: FSTL3 binding, higher = more signal.
The target in assay [9] is Dickkopf-related protein 1 (Homo sapiens) (UniProt O94907). Briefly: small molecules binding DKK1 protein – biochemical, small-molecule microarray, 635 nm fluorescence scan, primary screen (AID 1106).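 Further: score merges emission near 667 nm with signal to noise over three replicate slides.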 The note with it: higher = more signal.
The test system of assay [10] is Inhibin beta A chain (activin A). In words: small molecules binding activin A – biochemical, small-molecule microarray, 635 nm fluorescence scan, primary screen (AID 1107).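 Further: mouse activin A protein probed at 4.33 µg/mL on printed slides; score merges bound-protein fluorescence near 667 nm with spot signal-to-noise.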 The note with it: INHBA, higher = more signal.

SMILES strings stand for the structures. Calls of active or inactive are those of the source.

Follistatin-related protein 3 (Homo sapiens), sequence (O95633 whole entry, looked up): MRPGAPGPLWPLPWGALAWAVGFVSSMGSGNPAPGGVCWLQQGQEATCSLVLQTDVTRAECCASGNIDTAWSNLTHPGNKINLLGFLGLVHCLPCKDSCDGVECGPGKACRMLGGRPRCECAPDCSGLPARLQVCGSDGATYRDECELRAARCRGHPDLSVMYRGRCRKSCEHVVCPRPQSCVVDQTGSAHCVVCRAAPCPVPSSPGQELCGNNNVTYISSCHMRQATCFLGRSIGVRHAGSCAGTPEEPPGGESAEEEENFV
Fibroblast growth factor 10 (Homo sapiens), sequence (O15520 whole entry, looked up): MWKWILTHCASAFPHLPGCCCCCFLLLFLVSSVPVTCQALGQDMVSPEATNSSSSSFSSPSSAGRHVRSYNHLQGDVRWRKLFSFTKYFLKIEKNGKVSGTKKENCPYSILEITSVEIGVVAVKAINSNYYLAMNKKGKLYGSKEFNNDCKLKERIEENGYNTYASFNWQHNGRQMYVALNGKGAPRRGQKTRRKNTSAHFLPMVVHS
Epidermal growth factor receptor (Homo sapiens), sequence (P00533 whole entry, looked up): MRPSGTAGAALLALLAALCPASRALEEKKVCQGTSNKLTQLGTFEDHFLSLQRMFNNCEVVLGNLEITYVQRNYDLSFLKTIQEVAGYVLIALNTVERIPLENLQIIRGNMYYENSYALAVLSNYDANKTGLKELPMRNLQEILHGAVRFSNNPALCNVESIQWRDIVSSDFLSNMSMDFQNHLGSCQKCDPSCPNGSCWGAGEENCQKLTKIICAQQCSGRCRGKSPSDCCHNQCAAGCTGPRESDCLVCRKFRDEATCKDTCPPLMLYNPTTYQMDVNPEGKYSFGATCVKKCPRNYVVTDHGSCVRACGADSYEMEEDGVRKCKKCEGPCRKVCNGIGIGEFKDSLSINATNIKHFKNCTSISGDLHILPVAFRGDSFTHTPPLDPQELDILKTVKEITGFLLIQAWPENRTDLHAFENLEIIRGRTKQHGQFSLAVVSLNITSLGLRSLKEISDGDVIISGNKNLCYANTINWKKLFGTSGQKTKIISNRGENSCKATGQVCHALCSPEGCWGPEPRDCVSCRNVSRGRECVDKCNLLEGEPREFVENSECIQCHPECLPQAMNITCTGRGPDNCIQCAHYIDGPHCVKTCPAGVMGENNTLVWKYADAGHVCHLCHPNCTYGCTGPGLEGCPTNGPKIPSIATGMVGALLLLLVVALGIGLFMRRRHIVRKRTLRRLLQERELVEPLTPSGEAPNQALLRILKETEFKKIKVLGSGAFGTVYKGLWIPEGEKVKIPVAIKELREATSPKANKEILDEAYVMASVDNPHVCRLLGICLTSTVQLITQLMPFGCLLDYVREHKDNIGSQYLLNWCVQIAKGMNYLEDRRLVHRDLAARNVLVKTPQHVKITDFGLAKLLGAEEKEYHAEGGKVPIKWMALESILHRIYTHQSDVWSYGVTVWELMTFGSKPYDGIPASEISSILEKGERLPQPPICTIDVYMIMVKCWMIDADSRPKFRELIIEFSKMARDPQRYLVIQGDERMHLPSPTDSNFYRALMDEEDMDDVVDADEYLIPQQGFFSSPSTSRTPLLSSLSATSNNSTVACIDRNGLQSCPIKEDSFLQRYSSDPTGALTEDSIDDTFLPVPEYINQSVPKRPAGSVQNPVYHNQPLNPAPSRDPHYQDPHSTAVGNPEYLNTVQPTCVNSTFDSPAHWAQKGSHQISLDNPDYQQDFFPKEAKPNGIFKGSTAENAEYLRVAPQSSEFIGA
Dickkopf-related protein 1 (Homo sapiens), sequence (O94907 whole entry, looked up): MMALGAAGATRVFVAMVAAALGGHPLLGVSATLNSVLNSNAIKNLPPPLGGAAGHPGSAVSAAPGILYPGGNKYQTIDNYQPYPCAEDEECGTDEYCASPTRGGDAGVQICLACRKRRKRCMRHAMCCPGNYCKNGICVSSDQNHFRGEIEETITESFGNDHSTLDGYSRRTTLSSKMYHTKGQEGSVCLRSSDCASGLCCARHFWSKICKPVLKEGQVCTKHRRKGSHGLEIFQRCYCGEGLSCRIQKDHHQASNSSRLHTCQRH

As to `COCCOC(=O)N1C(=O)[C@@]2(c3ccccc31)[C@H](C(=O)N1CCc3cc(OC)c(OC)cc3C1)[C@H]1C(=O)O[C@H](c3ccccc3)[C@H](c3ccccc3)N1[C@@H]2c1ccc(OCCO)cc1`, the composite z-score in [1] was determined as 1.33; in assay [2], 0.232; in assay [3], 0.395; in assay [5], 1.15; in [6], 1.01; in [7] it was 0.565. Moreover, the results for the composite z-score in [8], in [9] and in assay [10] were 0.473, 0.235 and 0.0475, respectively. The z-score in assay [4] was -1.27 (inactive).

On to `C[C@H]1NC(=O)[C@@]23C(=O)N[C@@H](Cc4ccccc4)C2[C@H](C)[C@@]2(C)O[C@H]2C3/C=C/C/C=C\CNC(=O)[C@@H]2CCCN2C1=O` (stereo not given in full), for which the composite z-score in assay [1] was 0.466; in assay [2] it was -0.192; in assay [3] it was -0.575; in assay [5] it was 0.861; in assay [6], 0.365; in assay [7], 0.283. Further, the figures for the composite z-score in [8], in assay [9] and in assay [10] were 0.891, 0.296 and 0.947, respectively. Further, the z-score in assay [4] was 0.856 (inactive).

`C=CCOC(=O)[C@H]1[C@@H]2C(=O)O[C@@H](c3ccccc3)[C@@H](c3ccccc3)N2[C@@H](c2ccc(OCCOC(=O)[C@@H]3C[C@@H]4C(=O)N[C@@H](CC(C)C)C(=O)N4[C@@H]3c3ccc(O)cc3)cc2)[C@]12C(=O)Nc1ccccc12`: the composite z-score was found to be 1.58 in [1]; 0.105 in assay [2]; 0.257 in [3]; 1.26 in assay [5]; 1.3 in assay [6]; 0.671 in assay [7]. For the same compound, the composite z-score in assay [8] is 1.3; in assay [9], 0.675; in assay [10], -0.233. In assay [4], the z-score was 0.426 (inactive).

As to `CC(C)C(O)C1C=CC2C(=O)NC(=O)C2N1Nc1ccc(Cl)cc1Cl` (stereo not given), the composite z-score is 0.686 in assay [1]; 1.2 in assay [2]; 1.37 in assay [3]; -0.0826 in assay [5]; -0.234 in assay [6]; -0.0718 in assay [7]. Moreover, the results for the composite z-score in [8], in [9] and in assay [10] were -0.265, -0.939 and 1.47, respectively. Also, the z-score in assay [4] is 1.54 (inactive).

Consider `CCOC(=O)[C@H]1C/C=C/C[C@H](C(=O)OCC)C(=O)O[C@H]2[C@@H](OC)O[C@H](CO)[C@@H](OC(=O)c3c(OC)cccc3OC)[C@@H]2OC1=O`, for which the composite z-score in assay [1] is 0.615; in assay [2], -0.0451; in assay [3] it was 0.152; in assay [5], 0.803; in assay [6], 0.62; in assay [7] it was -0.13. The figures for the composite z-score in [8], in assay [9] and in assay [10] were 1.16, 0.764 and 0.837, respectively. The z-score in [4] is 0.837 (inactive).

With `COc1ccc(CCNC(=O)[C@@]2(Sc3ccc(C)cc3)CC(=O)N(C3Cc4ccccc4C3)[C@@H]2c2ccc(CO)cc2I)cc1`, the composite z-score is 1.09 in assay [1]; 0.736 in assay [2]; 0.575 in [3]; -0.461 in [5]; -0.64 in assay [6]; -0.895 in assay [7]. The composite z-score was -0.856 in [8], -1.41 in [9] and 0.48 in assay [10]. Further, in assay [4], the z-score was -1.27 (inactive).

For the compound `CCOC(=O)C1=C[C@@H](C(C)(C)C)N(S(=O)(=O)c2ccc(C)cc2)[C@H]1c1ccc(F)cc1`, the composite z-score was 0.592 in [1]; 0.75 in assay [2]; 0.4 in assay [3]; 0.81 in assay [5]; 1.29 in assay [6]; 0.395 in [7]. Further, the composite z-score in [8] was determined as 1.23; in assay [9], 0.402; in [10] it was 0.556. Also, the z-score in [4] is -0.711 (inactive).

Turning to `CCCCCN1CC=CC23O[C@@H]4/C=C\CCC(C)OC(=O)C4[C@H]2C(=O)N(C(C)CO)[C@@H]3C1=O` (stereo not given in full), the composite z-score was -0.472 in assay [1]; -0.225 in assay [2]; -0.327 in assay [3]; 0.171 in assay [5]; 0.0131 in assay [6]; -0.601 in assay [7]. Besides, the results for the composite z-score in assay [8], in [9] and in assay [10] were -0.0103, -0.23 and 0.908, respectively. In addition, the z-score in [4] is 0.304 (inactive).

`COC(=O)C(CC#Cc1ccc2c(c1)[C@]1(C(=O)N2)[C@H](c2ccc(OCCO)cc2)N2[C@H](c3ccccc3)[C@H](c3ccccc3)OC(=O)[C@H]2[C@@H]1C(=O)Nc1nc2ccccc2s1)C(=O)OC`: the composite z-score in assay [1] is 0.842; in assay [2], -0.348; in assay [3] it was 0.0051; in assay [5], 1.03; in assay [6], 1.28; in [7], 0.313. Besides, the composite z-score was found to be 1.09 in assay [8], 0.42 in [9] and 0.0864 in assay [10]. For the same compound, the z-score in assay [4] was -0.0218 (inactive).

In the case of `COCC(=C=CC[C@@H](O)c1cccc(OCCO)c1)C[C@@H](O)c1ccccn1`, the composite z-score in [1] was 0.976; in assay [2] it was -0.193; in assay [3], -0.355; in [5] it was 0.751; in assay [6], 0.175; in [7], 0.101. The figures for the composite z-score in assay [8], in assay [9] and in assay [10] were 0.167, 0.307 and 0.565, respectively. Also, the z-score in assay [4] is 0.758 (inactive).

As to `CN(C)CCCC[C@@H]1NC(=O)[C@@H]2C[C@H](C(=O)NCCCCCCN)[C@H](c3cccc(OCCO)c3)N2C1=O`, the composite z-score was determined as 0.891 in [1]; 0.956 in [2]; 0.584 in [3]; 0.894 in [5]; 1.22 in assay [6]; 0.0249 in assay [7]. The composite z-score in [8] was 0.0587; in assay [9] it was 0.603; in [10], 0.6. The z-score in [4] was -0.502 (inactive).

As to `C=CCNC(=O)[C@@H]1[C@H]2C(=O)O[C@H](c3ccccc3)[C@H](c3ccccc3)N2[C@H](c2ccccc2OCCO)[C@@]12C(=O)N(C(=O)OCCOC)c1ccccc12`, the composite z-score is 1.54 in assay [1]; -0.0073 in [2]; -0.0387 in [3]; 1.27 in assay [5]; 1.33 in [6]; 0.828 in assay [7]. For the same compound, the results for the composite z-score in assay [8], in [9] and in [10] were 1.44, 0.825 and 0.843, respectively. Further, the z-score in [4] was -0.108 (inactive).

On to `COC(=O)[C@@]1(Cc2ccc(F)cc2)[C@H]2c3cc(C(=O)N(C)C)n(Cc4cc(F)c(F)c(F)c4)c3C[C@H]2CN1C(=O)c1ccccc1`, for which the composite z-score in assay [1] was 0.931; in assay [2], 0.9; in [3], 1.19; in [5] it was 1.16; in [6] it was 0.744; in assay [7], -0.024. Also, the composite z-score was 1.08 in assay [8], -0.85 in assay [9] and 0.529 in assay [10]. Also, in [4], the z-score was -1.91 (inactive).

As to `CC(C)OC(=O)C=C1C[C@@H](c2ccccn2)O[C@@H](c2ccccn2)O1`, the composite z-score in assay [1] was -0.152; in assay [2] it was -0.778; in assay [3], -1.68; in assay [5], 0.627; in assay [6], 0.201; in [7], 0.891. For the same compound, the composite z-score in [8] turned out to be 1.1; in assay [9], 1.47; in assay [10], 1.21. In addition, the z-score in assay [4] was 1.08 (inactive).

Regarding `CN1C(=O)C2C=CC(C(O)C3CC=CCC3)N(N(c3ccccc3)c3ccccc3)C2C1=O` (stereo not given), the composite z-score in [1] is 0.206; in [2] it was 0.244; in assay [3], 0.944; in [5] it was -0.291; in [6], -1.64; in assay [7] it was 0.664. For the same compound, the figures for the composite z-score in [8], in assay [9] and in [10] were 0.184, 0.175 and 1.87, respectively. Moreover, the z-score in assay [4] was 0.773 (inactive).

For `COc1ccc([Si](C)(C)[C@@H]2[C@@H](CCO)O[C@]3(C(=O)N(Cc4ccc(N(C=O)c5ccccc5)cc4)c4ccccc43)[C@H]2C)cc1`, the composite z-score in assay [1] was 0.724; in [2], 0.116; in assay [3], 0.605; in assay [5], 0.224; in assay [6], -0.157; in assay [7], -0.049. In addition, the composite z-score is 0.218 in assay [8], -0.013 in assay [9] and 1.1 in [10]. Also, the z-score in assay [4] was -1.38 (inactive).
